Results as given in PubChem BioAssay AID1508600 (Functional Genomics Laboratory (NCATS/FGL), 2020).
The campaign covered roughly 53,000 sequences. About 3,700 (7%) were called active.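 The calls were made as follows: active = gene knockdowns whose robust z-score for IL-1 alpha signal is at least 2 or at most -2, so actives lie on both sides; inactive = the rest.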 Many of the other results were omitted from the sample, so actives are more common in it than they were.

Test: Components of the Cytosolic LPS Sensing Pathway: Gene Identification via Genome-wide siRNA Screen
Details: RAW264.7 macrophages, IL-1a HTRF, actives lie on both sides, screened at 100 nM (by protocol), cells primed 5 h with Pam3CSK4 first
Text: Non-canonical inflammasome activation by cytosolic LPS is a critical component of the host response to Gram-negative bacterial infection, however we lack a comprehensive understanding of the cellular processes that control this pathway. Here we describe a genome-wide siRNA screen to identify genes regulating the mouse macrophage IL-1 alpha response to cytosolic LPS.
RAW264.7 cells were maintained in complete DMEM media, comprising DMEM with 4.5 g/L glucose, 10% FBS (Gemini Bio-Products, West Sacramento, CA), 2 mM Glutamine (Lonza) and 20 mM HEPES (Lonza), hereafter complete DMEM.
The RNAi screen was conducted in 384-well format using the Ambion Silencer Mouse Genome siRNA Library (#4391425), which consists of three unique, nonoverlapping, nonpooled siRNAs for each of 17,000 gene targets. siRNA reagents ([…]) were stamped into 384-well white flat-bottom microplates (Corning, 3570) using a Velocity11 VPrep liquid handling system (Agilent) integrated into a BioCel robotic platform (Agilent) in columns 1-22, leaving columns 23-24 empty for negative (Ambion, Negative control #1) and positive (mouse Casp4) controls, respectively. The median value of each plate's negative control column was used to normalize sample wells, and the positive control was used to assess transfection efficiency and assay performance.
Lipofectamine RNAiMAX Transfection Reagent ([…]; Invitrogen) was added in […] serum-free, antibiotic-free media to plate wells using a Thermo Scientific Matrix WellMate and Microplate Stacker. Plates were incubated for 45 min at room temperature to allow for the sufficient formation of siRNA-lipid complexes. Cells were seeded at a density of 1x10^4 cells per well in 20 microL media containing 20% (vol/vol) FBS without antibiotics. The final concentration of siRNA in each well was 100 nM. Cells were cultured for 48h at 37 degrees C in 5% CO2 before addition of […] of TLR ligand Pam3CSK4 for 5 hours. The medium was then removed, replaced with […] growth media and cell were transfected with […] of LipidA and TransIT-TKO (Mirus) for 24 hour. At the end of the LipidA treatment, […] of supernatant was transferred to a 384 Greiner Bio-one non-binding low volume plate and […] of IL-1a HTRF reagent (Cisbio, 62MIL1APEH) was added and incubated at room temperature overnight. The plates were read on an EnVision plate reader (PerkinElmer). Cell viability was measured by adding 20ul Cell Titer Glo to the original plate and running a luminescence read on the EnVision. The quantified IL-1a signal for each siRNA gene-targeted well was divided by the median of the negative control wells and multiplied by 100 to achieve a negative control normalized value for each well/siRNA. This normalized value was then used to generate a robust z-score by first taking the log of each value and then by subtracting the median and dividing by the […].

Sequence | z-score
GGAAAUAUCCUAAACAGAATT against Gdpd2 | -0.864 (inactive)
GCCACGUGAUAGUAAUAAATT against Psmd12 | 0.0999 (inactive)
UCAAACUAGGUGCUGUUGUTT against Olfr584 | 0.998 (inactive)
ACCUCAAGACAGUGCAAAUTT against H2bc4 | -1.41 (inactive)
GCCAUUAAUGUACCAGGUUTT against Olfr894 | -0.202 (inactive)
GGUUCACAGAAAUGGAUGATT against Zfp507 | -2.91 (active)
GCUAACAAGCUAGCAUUUATT against Ltv1 | -1.17 (inactive)
GGAAAAAGCCUAACUAUGATT against Ccnl1 | -0.7 (inactive)
CCAGAUACUUCUCAUGGCGTT against Dipk1b | -0.0671 (inactive)
CGUGGACUUUAAGGAGCUGTT against Gdf7 | -0.299 (inactive)
GGCUUCCAAGCCUAAAGCUTT against H1f3 | -0.266 (inactive)
GGAUCUAUUCUCUCUGAUGTT against Prune2 | 1.03 (inactive)
GGGCAUUGUUGAGCACCUUTT against Pgap6 | -1.81 (inactive)
GCAUGUAGCCUGGCCUUCUTT against Zfp458 | -0.591 (inactive)
GCAUGCACUUAAGAUUCUATT against Lypd6b | 0.595 (inactive)
GGUAAAGGUAAACUUAUACTT against Vmn1r148 | -4.68 (active)
GGACAAGCUCCAAAACAACTT against Srsf4 | -0.292 (inactive)
GGAUGCAAUCGACAUGGAGTT against Atp5pb | 2.71 (active)
GCAAAUUAAGCACUGUAAGTT against Dennd1b | 0.379 (inactive)
CGAAGAUAAUUAUGGAGCCTT against Fat4 | 0.548 (inactive)
GCCUCAAAAUGGCGGAACUTT against Casp8 | -0.249 (inactive)
GCAGUUGACCACAGAAAAUTT against BC061237 | -1.35 (inactive)
GGAAAGAGAACAUAAAAGATT against Pla2g4a | -0.995 (inactive)

Sequence | z-score
GGCAGUGGUUAAAGGUUCCTT against Lrp6 | 2.27 (active)
GGAACAACUUGAUACCUCUTT against Trim44 | -0.89 (inactive)
GGCCUUUUUGUUUAUGCUATT against Zan | -0.0784 (inactive)
GCCUGCCUACGAGAUCAACTT against Mgp | -0.0804 (inactive)
GCUCUUCUCAAGUAUGACGTT against Chrna6 | 0.717 (inactive)
GGAAAUGGUCCCUCUGUGUTT against Tspoap1 | -2.99 (active)
GGUUACCUCCACCAGAUCATT against Avpi1 | -0.326 (inactive)
GGCAUUAAAGACCUGUUAATT against Kpnb1 | -0.887 (inactive)
GGCUCGGACCAAAAAAAUUTT against Msantd3 | -1.33 (inactive)
GCAAAUUAGGCUCUUAUCCTT against 4930402H24Rik | -0.333 (inactive)
GUCAUCUUGUUCCAUCUGATT against Olfr1269 | -1.12 (inactive)
GGCGAAAAAGAACUUCUCCTT against Prrx1 | -2.17 (active)
GGGCGACUUAUUUUUUGUUTT against Zfp111 | 0.333 (inactive)
GGACUUAGUACCUGAUAACTT against Rtraf | 0.838 (inactive)
CGAUUCCGUCAAAUUAAAGTT against Catsper2 | 0.156 (inactive)
GGAAAAUUCAUCCUUAGUATT against Wdr61 | -0.086 (inactive)
GGAAUUUUCUCAUGAUCUUTT against Krtap3-3 | 0.813 (inactive)
CGUCUACCCGGAAUUUCAGTT against Sdha | -1.42 (inactive)
GGUGCCUUUCUGCUUUUGATT against Spink12 | 1.87 (inactive)
GGUCUGUAUGUCAUUUAUCTT against Ywhag | -0.208 (inactive)
GGCACUUCAAGGAGUUUUUTT against Lig4 | 3.25 (active)
GGACUUCAAGGACUUCUACTT against Crtap | 0.112 (inactive)
GCAACAAUGAGAGACCACATT against Htr5a | 3.27 (active)

Sequence | z-score
GCUUUUGUGACUCUGCUGATT against Raver1 | -1.41 (inactive)
GGUCCUUAAGUCCUUUGACTT against Cdr1os | 0.894 (inactive)
GGGUAACAGUGGUGAACCUTT against Col1a1 | 2.08 (active)
GGCGACCACUUUGUCUACATT against Plekhg3 | 1.1 (inactive)
GGUGUAAGAACUUCAAGUUTT against Tlr9 | 0.199 (inactive)
CGGACAUAGUCCAUCAUUCTT against Aig1 | 1.47 (inactive)
CGAUCGAAAUCAAGUCGAUTT against Septin9 | 0.415 (inactive)
GCUGAGAGACUUGUGAAAUTT against Ndufb11 | 1.06 (inactive)
GGAACAAUUUGAUCCAGCATT against Mbnl2 | -1.67 (inactive)
CCCUCAAGGCUGAUAAACATT against Il17b | -2.26 (active)
GGCGGCACGUUCACCUAAATT against Rnps1 | 1.86 (inactive)
CGAUGCAAAAAGAAUAGACTT against Mark1 | 0.673 (inactive)
GGGACAGUAGAAGAUGUAGTT against Got2 | -0.706 (inactive)
GGAAAGACCAUUCUGUAUUTT against Vps37d | -1.54 (inactive)
GUUAUUUGUAUGGUGAGAUTT against Hpcal1 | -1.06 (inactive)
GGCCCAGUGACUAUGGAAUTT against Mpnd | -2.68 (active)
GGAAGACACUGGUUUCCAATT against 1700067P10Rik | 2.62 (active)
GGCAUGAGCGAGUUAAACCTT against Usp53 | 1.65 (inactive)
GGUCACUCGGUUCACAAAATT against Bid | -0.731 (inactive)
ACCCUCACCUCGCAUGACUTT against Pcbd2 | -1.57 (inactive)
CGAGGACUCAAUAGUAGCCTT against Proser3 | -0.678 (inactive)
CCAUCAAAGUCAUCGACGGTT against Birc6 | -0.427 (inactive)
CGGACUAUCUCUAUGAAGATT against Tas2r108 | -0.587 (inactive)
